{"source": "PubChem BioAssay", "note": "The source made the active and inactive calls. Rule as the data show it: active = inhibition above about 44%; inactive = the rest.", "data": [{"target": "Steroidogenic factor 1 (Homo sapiens) (UniProt Q13285)", "sequence (Q13285 whole entry, looked up)": "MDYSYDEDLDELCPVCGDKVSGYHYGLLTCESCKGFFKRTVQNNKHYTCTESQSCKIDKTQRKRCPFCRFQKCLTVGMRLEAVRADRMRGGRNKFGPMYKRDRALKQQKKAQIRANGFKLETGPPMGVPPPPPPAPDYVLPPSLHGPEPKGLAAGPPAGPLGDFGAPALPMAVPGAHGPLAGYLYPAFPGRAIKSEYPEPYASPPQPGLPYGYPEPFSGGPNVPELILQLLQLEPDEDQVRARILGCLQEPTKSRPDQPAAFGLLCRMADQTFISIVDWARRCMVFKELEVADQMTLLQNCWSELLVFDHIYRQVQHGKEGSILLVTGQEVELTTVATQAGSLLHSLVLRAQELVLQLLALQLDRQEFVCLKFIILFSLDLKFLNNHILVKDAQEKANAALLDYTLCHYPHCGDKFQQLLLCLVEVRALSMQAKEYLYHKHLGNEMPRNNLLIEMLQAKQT", "assay": "SF1 (NR5A1) inverse agonists, counter-screen for LRH-1 inverse agonist project, cell-based, luminescence, high throughput (AID 651614);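 also: cells cotransfected with StAR promoter reporter and SF1 expression vector; 0% = vehicle on cells with receptor and 100% = vehicle on cells lacking receptor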", "conditions": "cell-based SF1 luciferase reporter, at 3.6 µM, stronger effect = higher value", "values": [{"smiles": "Cc1cc(OC(=O)c2ccco2)c2c3c(c(=O)oc2c1)CCCC3", "inhibition": "47.2% (active)"}, {"smiles": "CC12CCC(O)CC1CCC1C2CCC2(C)C(C3=CC(=O)OC3)C(O)CC12O", "note": "(configuration not stated)", "inhibition": "74.8% (active)"}, {"smiles": "CCOC(=O)[C@]12Cc3cc(Cl)ccc3[C@H]1N(C1CCCCC1)C(=O)c1cc(OC)ccc12", "inhibition": "93.1% (active)"}, {"smiles": "N#CCCn1cc(C(=O)Nc2ccc([N+](=O)[O-])cc2)c(-c2ccccc2)n1", "inhibition": "41.5% (inactive)"}, {"smiles": "CCN(CC)C(=O)COc1cc(C)cc2oc(=O)c3c(c12)CCCC3", "inhibition": "59% (active)"}, {"smiles": "C[C@@H]1O[C@@H](O[C@H]2C[C@@H](O)[C@]3(CO)[C@H]4[C@H](O)C[C@]5(C)[C@@H](C6COC(=O)C6)CC[C@]5(O)[C@@H]4CC[C@]3(O)C2)[C@H](O)[C@H](O)[C@H]1O", "note": "(some centres not stated)", "inhibition": "87.3% (active)"}, {"smiles": "CC(=O)O[C@H]1C[C@@H]2OC3C=C(C)CCC3(C)[C@@]1(C)[C@@]21CO1", "note": "(some centres not stated)", "inhibition": "96.8% (active)"}, {"smiles": "Cc1cc(OCC(=O)OC(C)C)c2c3c(c(=O)oc2c1)CCCC3", "inhibition": "54.9% (active)"}, {"smiles": "COC1/C=C/C=C(\\C)Cc2cc(O)c(Cl)c(c2)N(C)C(=O)CC(OC(=O)C(C)C)C2(C)OC2C(C)C2CC1(O)NC(=O)O2", "note": "(configuration not stated)", "inhibition": "62.5% (active)"}, {"smiles": "CCOC(=O)[C@]12Cc3cc(Cl)ccc3[C@H]1N(C1CCCCC1)C(=O)c1ccccc12", "inhibition": "89.1% (active)"}, {"smiles": "CC1CCN(C(=O)CCl)CC1", "inhibition": "57% (active)"}, {"smiles": "CC(=O)OC1CC(OC2C(O)CC(OC3C(O)CC(OC4CCC5(C)C(CCC6C5CCC5(C)C(C7=CC(=O)OC7)CCC65O)C4)OC3C)OC2C)OC(C)C1OC1OC(CO)C(O)C(O)C1O", "note": "(configuration not stated)", "inhibition": "96.6% (active)"}]}]}
